# This is a sample that favours compounds with a hit; in the whole collection about 4.5% have one here.
# aSyn UTR inh = 5' untranslated region of α-synuclein, MLPCN primary screen | actives 0.82% (n = 300,000) | inhibition, % (tested at 7.5 µM) | alpha-synuclein 5'UTR reporter, inhibitor activity; in the data active = inhibition above about 60%; inconclusive = no clear call, values can overlap the other calls;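 note: H4 neuroglioblastoma cells stably carrying SNCA 5'UTR luciferase fusion; 0% = DMSO wells and 100% = positive control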
# Gli-Sufu antag = blocks Gli-Sufu signaling in a luciferase reporter; actives 0.74% (n = 340,000); inhibition, % at 5 µM; Sufu-KO-LIGHT fibroblasts, Gli luciferase reporter luminescence;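 active = inhibition above about 55%, limit read from the data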;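 note: 0% = DMSO-treated cells and 100% = wells with medium but no cells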
# 697 NFkB inh = lowers PMA/ionomycin-induced NF-kB signal in 697 B cells; 697 B-cell NF-kB luciferase reporter, 16 h; inhibition, % at 4 µM; actives 0.33% (n = 330,000); AID 435022; in the data active = inhibition above about 35%
# Mdm2 MdmX PPI = inhibitors of human Mdm2/MdmX interaction; SaOS-2 split-luciferase Mdm2/MdmX complementation, luminescence; actives 3% (n = 330,000); AID 485346; inhibition, % at 8 µM;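 active = inhibition of at least 50% at 8 µM in the primary screen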
# Jurkat NFkB inh = inhibitors of the PMA/ionomycin-induced NF-kB reporter in Jurkat cells. PMA/ionomycin-induced NF-kB luciferase reporter, luminescence. AID 435003. actives 0.53% (n = 330,000). inhibition, % at 4 µM; in the data active = inhibition above about 50%
# CSC inhib = blocks cancer stem cells; cancer stem cell-like cells viability, luminescence; inhibition, % at 7.5 µM; actives 1.1% (n = 300,000); in the data active = inhibition above about 75%; inconclusive = no clear call, values can overlap the other calls; tested in HMLE shEcad cells
# Jurkat NFkB conf = inhibitors of the PMA/ionomycin-induced NF-kB reporter in Jurkat cells, retest; shares compounds with Jurkat NFkB inh; Jurkat NF-kB luciferase, 16 h; inhibition, % at 4 µM; actives 27% (n = 2,700);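 active = inhibition reaching about 45% at 4 µM in either replicate, limit read from the data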;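 note: plate controls were PMA/ionomycin stimulated DMSO wells for no effect and unstimulated DMSO wells for full effect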
# 697 NFkB conf = lowers PMA/ionomycin-induced NF-kB signal in 697 B cells; inhibition, % at 4 µM; actives 35% (n = 2,000); shares compounds with 697 NFkB inh; 697 B-cell NF-kB luciferase, 16 h; in the data active = inhibition mostly above about 28%, no sharp cut-off; inactive = mostly below about 22%
# Mdm2 MdmX conf = confirmation of human Mdm2/MdmX interaction inhibitors | actives 55% (n = 10,000) | Mdm2-MdmX binding, luminescent assay | inhibition, % at 8 µM | shares compounds with Mdm2 MdmX PPI | AID 489028; in the data active = inhibition above about 40%
# FLuc counter = inhibits full-length luciferase, flagging false Mdm2/MdmX hits; shares compounds with Mdm2 MdmX PPI; SaOS-2 full-length luciferase counterscreen, luminescence; actives 77% (n = 6,200); AID 504607; inhibition, % at 8 µM;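 active = mean inhibition at 8 µM reaching about 37%, which flags the compound as non-specific, limit read from the data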;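 note: p53-null SaOS-2 cells with luciferase driven by a doxycycline-inducible promoter; compound on cells about two nights before reading with doxycycline added after day one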
# Active calls of the source: *; u = inconclusive; x = no result shown.
SMILES,aSyn UTR inh,Gli-Sufu antag,697 NFkB inh,Mdm2 MdmX PPI,Jurkat NFkB inh,CSC inhib,Jurkat NFkB conf,Mdm2 MdmX conf,FLuc counter,others
Cc1ccc(-c2cc(-c3ccc(C)cc3)[n+](-c3ccccc3)c(-c3ccc(C)cc3)c2)cc1,76.0*,91.0*,-45.0,92.7*,96.8*,47.6,85.9*,93.5*,12.1,
COc1cccc(NP(=O)(Oc2ccccc2Cl)Oc2ccccc2Cl)c1,2.2,0.1,-81.6,-5.2,24.4,34.0,x,x,x,
COc1cccc(NP(=O)(Oc2ccccc2)Oc2ccccc2)c1,47.0,0.6,-50.8,58.4*,62.3*,99.0*,15.9,53.1*,36.6*,
O=P(O)(Oc1ccccc1)OC(c1ccccc1)C(F)(F)C(F)(F)F (centres undefined),8.5,-9.4,-12.4,-15.9,2.0,-3.6,x,x,x,
Cc1ccc(-c2cc(-c3ccccc3)cc(-c3ccccc3)[n+]2-c2ccccc2)cc1,84.5*,90.0*,-11.5,96.1*,53.6*,25.3,30.6,92.0*,12.7,
CN(C)CCN=Cc1c(O)n(-c2cccc(C(F)(F)F)c2)c(=O)[nH]c1=O,-27.7,-3.9,-8.2,1.4,-15.0,-7.5,x,x,x,
O=C(Nc1cccc(C(F)(F)F)c1)c1cccn(Cc2ccc3c(c2)OC(F)(F)O3)c1=O,-2.6,7.2,8.1,1.1,1.1,47.1,x,x,x,
O=C1/C(=C/c2ccccc2)C[C@@]2(O)[C@H]3Cc4ccc(O)c5c4[C@@]2(CCN3CC2CC2)C1O5 (some centres undefined),x,-16.4,54.6*,100.2*,84.5*,x,46.8,100.3*,51.2*,697 NFkB conf=49.5*
C=CC[C@@H](CC/C=C/C=C/CC/C=C\[C@@H]1CSC([C@@H]2C[C@@H]2C)=N1)OC,x,47.2,-325.4,55.8*,74.5*,x,52.2*,49.1*,113.9*,697 NFkB conf=-144.4
CCCCN=C[C@]12CCC(O)CC1(O)CCC1[C@@H]2CC[C@]2(C)[C@H](C3C=CC(=O)O3)CCC12O (some centres undefined),96.0*,0.6,-54.1,58.8*,94.3*,98.6*,78.6*,69.8*,49.9*,
O=c1[nH]c(CN2CC=C(c3ccccc3)CC2)nc2cc(C(F)(F)F)ccc12,-15.9,7.1,-2.9,-5.4,7.9,-12.8,x,x,x,
COc1ccc(-n2c(O)c(C(C)=NCCc3c[nH]c4ccccc34)c(=O)[nH]c2=O)cc1,13.2,0.9,0.1,6.8,12.5,-4.3,x,x,x,
CC(C)[C@H]1CC2C3CC=C4C[C@@H](O)CC[C@]4(C)C3CC[C@]2(C)[C@H]1O (some centres undefined),x,2.1,-12.9,1.2,17.2,16.4,x,x,x,
COc1cc2c(c(OC)c1OC)-c1ccc(O)cc1C(NC(C)=O)CC2 (centres undefined),x,47.3,x,x,x,x,x,x,x,
COC(=O)C1=C(c2ccc(OC)c(OC)c2)C[C@@H]2CC[C@H]1N2C(=O)NCCCOC(C)C,x,-13.6,1.2,4.4,0.5,-15.3,x,x,x,
C=C1C(O)[C@@H]2O[C@]3(CC[C@H](/C=C/C(C)[C@@H]4CC(C)=CC5(O[C@H](C[C@@](C)(O)C(=O)O)CCC5O)O4)O3)CC[C@H]2O[C@@H]1C(O)CC(C)[C@H]1OC2(CCCCO2)CCC1C (some centres undefined),x,93.0*,100.3*,98.0*,101.0*,x,99.0*,99.9*,0.4,697 NFkB conf=79.2*
CCOc1ccc(-c2c(C)n(-c3ccc(OCC)cc3)c3[n+]2CCCCC3)cc1,62.0*,88.2*,48.1*,87.6*,100.3*,34.5,78.8*,86.8*,48.7*,697 NFkB conf=59.5*
CCC1C(c2cc(OC)c(OC)c(OC)c2)c2cc3c(cc2OC1N1CCCC1)OCO3 (centres undefined),x,9.0,x,x,x,x,x,x,x,
CC(C)(O)/C=C/C(=O)[C@](C)(O)C1[C@H](O)C[C@@]2(C)C3CC=C4C(C[C@H](O)[C@@H](O)C4(C)C)[C@]3(C)C(=O)C[C@]12C (some centres undefined),x,72.4*,41.4*,97.8*,62.4*,53.4,14.9,93.7*,7.0,697 NFkB conf=50.2*
C[n+]1c(-c2ccccc2)c2cc(N)ccc2c2ccc(N)cc21,52.0,-9.6,57.7*,84.9*,66.5*,43.8,61.9*,70.2*,13.0,697 NFkB conf=54.5*
C[n+]1c(-c2ccccc2)cc(-c2ccc(Cl)cc2)cc1-c1ccccc1,-0.3,19.8,-23.8,23.1,6.6,4.0,x,x,x,
O=c1c2ccccc2nc(/C=C/c2ccc(O)cc2)n1-c1ccccc1O,-30.1,0.0,13.3,39.3,5.6,34.1,x,x,x,
C[C@]12CC[C@H]3[C@@H](CC[C@]4(O)C[C@@H](O)CC[C@]34C=O)[C@@]1(O)CC[C@@H]2C1=CC(=O)OC1,x,-0.3,-52.9,69.5*,98.3*,101.2*,86.3*,69.1*,28.0,
C=C(C)[C@@]12OC3(c4ccccc4)O[C@@H]1C1[C@@H]4O[C@]4(CO)[C@@H](O)[C@]4(O)C(=O)C(C)=C[C@H]4[C@@]1(O3)[C@H](C)[C@H]2OC(=O)/C=C/C=C/c1ccccc1 (some centres undefined),-15.9,18.0,-49.0,76.8*,81.4*,6.4,47.5,12.1,x,
COc1cc(/C=C/c2nc3ccccc3c(=O)n2-c2cccc(O)c2)ccc1O,22.2,14.5,26.1,42.0,-1.1,24.7,x,x,x,
SMILES,aSyn UTR inh,Gli-Sufu antag,697 NFkB inh,Mdm2 MdmX PPI,Jurkat NFkB inh,CSC inhib,Jurkat NFkB conf,Mdm2 MdmX conf,FLuc counter,others
CN(C)c1ccc(-[n+]2c(-c3ccccc3)cc(-c3ccccc3)cc2-c2ccccc2)cc1,84.1*,90.0*,-28.2,89.2*,99.4*,x,62.1*,94.7*,23.3,
CCC(C)n1c(O)c(C=NCCc2ccccc2)c(=O)[nH]c1=S (centres undefined),8.8,2.6,-30.7,-27.7,-27.2,-3.9,x,x,x,
Nc1ncc([N+](=O)[O-])s1,x,7.7,13.7,10.4,-0.9,-7.0,x,x,x,
O=c1c2ccccc2nc(/C=C/c2ccc([N+](=O)[O-])o2)n1-c1ccc(O)cc1,100.5*,74.8*,-221.4,75.5*,91.1*,x,66.8*,85.3*,22.6,
O=C(N/N=C/c1c(O)n(Cc2ccco2)c(=O)[nH]c1=O)c1ccccc1O,-7.3,-0.9,-7.2,-36.1,0.4,7.2,x,x,x,
COc1cc2c(c(OC)c1OC)-c1ccc(O)cc1[C@@H](NC(C)=O)CC2,u,38.4,-487.4,63.0*,77.2*,4.0,64.1*,64.8*,106.7*,697 NFkB conf=-201.2
C[C@]12CCC3C(CCC4=CC(O)CC[C@@]43/C=N/O)C1(O)CCC2C1=CC(=O)OC1 (some centres undefined),113.0*,-2.4,-26.8,58.4*,95.3*,115.4*,79.2*,72.0*,18.7,

# Source: PubChem BioAssay
